Screens (PubChem BioAssay)
LASV entry inh = inhibitors of Lassa virus binding or cell entry | Potency, µM (doses to about 37.9 µM), hits mostly inhibitors | AID 540256 | Lassa virus pseudotype entry inhibition, cell reporter | actives 1.2% (n = 300,000); calls by dose curve; tested in HEK293 cells; note: nearly all actives have a fitted effect of over 50% in size
VACV mCherry inh = vaccinia inhibition (mCherry reporter) | Vaccinia virus mCherry reporter infection, fluorescence | Potency, µM (titrated, usually from 36.5 µM), usual class: inhibitors | actives 0.63% (n = 310,000); calls by dose curve; tested in A549 cells; note: nearly all actives have a fitted effect of over 35% in size
Vaccinia Venus = vaccinia inhibition (Venus reporter); Vaccinia virus Venus reporter expression, fluorescence; Potency, µM (titrated, usually from 36.5 µM), most hits filed as inhibitors; actives 0.46% (n = 330,000); AID 720580; calls by dose curve; tested in A549 cells; note: nearly all actives have a fitted effect of over 30% in size
HCMV inh = human cytomegalovirus inhibition; actives 4.5% (n = 410,000); HFF cells, HCMV-luciferase reporter, 72 h; stronger effect = lower value; activity change, negative = inhibition, % at 57.5 µM; in the data active = activity change below about -60%; inconclusive = no clear call, values can overlap the other calls; inactive = above about -39%
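HFF cells seeded 16 h at 37C, treated with compounds, infected with luciferase-reporter HCMV at MOI 1 PFU/cell; luciferase read at 72 h post infection, normalized to buffer-only and Salinomycin controls.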
MARV entry inh = Marburg virus entry inhibition | actives 1.8% (n = 300,000) | Marburg virus pseudotyped entry inhibition, cell reporter | Potency, µM (series often up to 37.8 µM), actives largely listed as inhibitors | AID 540276; calls by dose curve; tested in HEK293 cells
FMDV inh = antivirals against foot and mouth disease virus | FMDV antiviral cell-based qHTS | Potency, µM (top dose mostly 57.9 µM), hits mostly inhibitors | actives 1.2% (n = 410,000); calls by dose curve; tested in HEK293T cells; note: read-out not given here; nearly all actives have a fitted effect of over 45% in size
Large screens that a line does not name were inactive. This is a sample that favours compounds with a hit; in the whole collection about 6.5% have one here.

CSC1=NC2(CCN(C(=O)NC3CCCCC3)CC2)N=C1c1ccc(C(C)(C)C)cc1	none (no result: MARV entry inh)
O=C(Nc1ccc(F)cc1)C(Sc1nc2ccccc2[nH]1)c1ccccc1 (stereo not given)	VACV mCherry inh inconclusive, Vaccinia Venus inconclusive, MARV entry inh inconclusive
O=S(=O)(c1ccc(OC(F)(F)F)cc1)N1CCN(c2nc(-c3cccs3)nc3ccccc23)CC1	none (no result: LASV entry inh, HCMV inh, MARV entry inh, FMDV inh)
Cc1cc(/C=C\c2ccc3cc(N(C)C)ccc3[n+]2C)c(C)n1-c1ccccc1	FMDV inh 20µM (no result: LASV entry inh, HCMV inh, MARV entry inh)
CCOc1ccc(-c2cc(C(=O)NCCCn3ccnc3)c3cc(Br)ccc3n2)cc1	LASV entry inh inconclusive, VACV mCherry inh inconclusive, Vaccinia Venus inconclusive, HCMV inh -76.6, MARV entry inh inconclusive, FMDV inh inconclusive
CN(C)CCNc1nccc(N2CCN(C)CC2)n1	none (no result: LASV entry inh, HCMV inh, MARV entry inh, FMDV inh)
CC(=O)c1ccc(Nc2cc(C)nc3c(C)cc(C)cc23)cc1	LASV entry inh inconclusive, HCMV inh inconclusive, MARV entry inh 4.1µM
CCC(=O)NC1=C(Cl)C(=O)C(NC(=O)CC)=C(Cl)C1=O	Vaccinia Venus inconclusive, HCMV inh -94.0, FMDV inh inconclusive (no result: LASV entry inh, MARV entry inh)
Cn1c(=O)c2c(ncn2Cc2cccc(Cl)c2)n(C)c1=O	HCMV inh -75, MARV entry inh inconclusive (no result: FMDV inh)
CCCCCCn1c2c(c(=N)c3c1CCC3)CCC2	LASV entry inh 3.7µM, HCMV inh -104, MARV entry inh 8.2µM, FMDV inh inconclusive (no result: VACV mCherry inh, Vaccinia Venus)
COc1ccc(C[C@H]2CN3C(=NC[C@@H]3Cc3ccccc3)N2CCNC(=O)c2ccc(C)c(Br)c2)cc1	VACV mCherry inh inconclusive, Vaccinia Venus 12.6µM, FMDV inh inconclusive (no result: LASV entry inh, HCMV inh, MARV entry inh)
COc1ccc(CNC(=O)Cn2nc(C(F)(F)F)c(Br)c2C)cc1	none (no result: LASV entry inh, VACV mCherry inh, Vaccinia Venus, MARV entry inh)
CCc1[nH]nc2c1C(C(C)C)C(C#N)=C(N)O2 (stereo not given)	FMDV inh 32µM (no result: VACV mCherry inh, Vaccinia Venus)
Cc1cc(C)cc(-n2ncc3c2CCCC3NC(=O)c2cc(C)[nH]n2)c1 (stereo not given)	LASV entry inh inconclusive, MARV entry inh 3.55µM, FMDV inh inconclusive
OC(c1cc(-c2ccc(C(F)(F)F)cc2)nc(C(F)(F)F)c1)C1CCCCN1 (stereo not given)	VACV mCherry inh inconclusive, Vaccinia Venus 11µM, HCMV inh -102, FMDV inh inconclusive (no result: LASV entry inh, MARV entry inh)
COc1cccc(CNCCSc2nnnn2C)c1OCc1ccc(Cl)cc1	HCMV inh inconclusive, MARV entry inh 10µM
CCC1Sc2ccccc2N(CC(=O)NCc2ccc(C)cc2)C1=O (stereo not given)	LASV entry inh inconclusive (no result: MARV entry inh)
C=CCN(C)CCCCCCOc1ccc(C(=O)c2ccc(Br)cc2)c(F)c1	Vaccinia Venus inconclusive (no result: LASV entry inh, HCMV inh, MARV entry inh, FMDV inh)
Cc1nc(-c2ccccn2)nc(N(C)c2ccccc2)c1Cl	HCMV inh -61 (no result: LASV entry inh, VACV mCherry inh, Vaccinia Venus, MARV entry inh)
COc1ccccc1CNc1ncnc2c1c(-c1ccccc1)cn2-c1ccc(Br)cc1	HCMV inh inconclusive (no result: MARV entry inh)
O=C(NCc1nnc(SCC(=O)N2CCCCC2)o1)c1ccc(F)cc1	HCMV inh -85
COCC(C)n1c(C)cc(C(=O)CSc2ncccn2)c1C (stereo not given)	none
O=C1c2ccccc2C(=O)N1c1ccccn1	none (no result: LASV entry inh, HCMV inh, MARV entry inh, FMDV inh)
O=S(=O)(c1ccc(Br)cc1)N1CCN(c2cc(-c3ccccc3)nc3ncnn23)CC1	LASV entry inh inconclusive, HCMV inh inconclusive, MARV entry inh inconclusive (no result: VACV mCherry inh, Vaccinia Venus)
Cc1ccc(CCC(=O)Nc2ncc(Cc3cccc(Cl)c3Cl)s2)o1	LASV entry inh inconclusive, VACV mCherry inh inconclusive, Vaccinia Venus inconclusive, HCMV inh -63.9, MARV entry inh inconclusive
COc1cc(Cl)c(NC(=O)c2cc(CN3CCCC3)on2)c(OC)c1	none
CN1CCN(c2ccc(-c3ccc4ccccc4n3)cc2)CC1	LASV entry inh inconclusive, HCMV inh -92, MARV entry inh inconclusive, FMDV inh 1.8µM
Cc1ccc(OCc2nnc(SCc3nc4ccccc4[nH]3)n2Cc2ccco2)cc1	LASV entry inh inconclusive, Vaccinia Venus inconclusive, HCMV inh -68.9, MARV entry inh inconclusive, FMDV inh inconclusive (no result: VACV mCherry inh)
O=C(COC(=O)c1ccccc1)Nc1ccc(Cl)cn1	LASV entry inh inconclusive
Brc1cccc[n+]1Cc1ccc(C[n+]2ccccc2Br)cc1	none (no result: LASV entry inh, HCMV inh, MARV entry inh, FMDV inh)
O=C(Nc1ccc(-c2ccccc2)cc1)c1ccco1	HCMV inh -64.1, MARV entry inh inconclusive
COc1ccc(N=C2NC(=O)C(CC(=O)NCCc3ccc(OC)c(OC)c3)S2)cc1 (stereo not given)	LASV entry inh inconclusive
COc1ccc(N(C(=O)C(C)C)S(=O)(=O)c2cccc3cccnc23)cc1	VACV mCherry inh inconclusive, HCMV inh -67
CCCCOCCCNC(=S)Nc1ccc(S(=O)(=O)N2CCOCC2)cc1	none (no result: LASV entry inh, VACV mCherry inh, Vaccinia Venus, MARV entry inh)
COc1cc2c(cc1OC)C(c1cc3cc(OC)c(OC)cc3[nH]c1=O)N(C(=O)C1CC1)CC2 (stereo not given)	LASV entry inh 26µM, MARV entry inh 13µM (no result: VACV mCherry inh, Vaccinia Venus)
CCOC(=O)N1CCC(NC(=O)CSCc2nc(-c3ccc(OC)c(OC)c3)oc2C)CC1	MARV entry inh inconclusive (no result: VACV mCherry inh, Vaccinia Venus)
C=CCN(C)C1=NC(c2ccccc2)C(C(=O)OC)=C(C)N1CCOC (stereo not given)	none (no result: LASV entry inh, VACV mCherry inh, Vaccinia Venus, HCMV inh, FMDV inh)
CCOC(=O)c1ccc(N2C(=O)c3n[nH]c(C)c3C2c2ccc(OCC)cc2)cc1 (stereo not given)	LASV entry inh inconclusive, HCMV inh -76, MARV entry inh inconclusive, FMDV inh inconclusive
CS(=O)(=O)c1ccc(Nc2cc3c(cn2)cc(-c2ccccc2)n3Cc2ccccc2)cc1	none (no result: LASV entry inh, VACV mCherry inh, Vaccinia Venus, MARV entry inh, FMDV inh)
CC(C)c1oc(=O)cc2c1[C@@H](O)[C@H]1OC(=O)[C@@]3(C)C[C@@H](O)[C@@H](O)[C@@]2(C)C13 (stereo not given in full)	LASV entry inh 6.51µM, VACV mCherry inh inconclusive, Vaccinia Venus 2µM, HCMV inh -97.8, MARV entry inh 3.26µM, FMDV inh inconclusive
COc1cc(CCN2C(=O)N[C@@H](c3ccccc3)C(C(C)=O)=C2C)cc(OC)c1OC	none (no result: LASV entry inh, VACV mCherry inh, Vaccinia Venus, HCMV inh, FMDV inh)
COCCNC(=O)/C(C#N)=C/c1ccc(O)cc1	none (no result: LASV entry inh, VACV mCherry inh, Vaccinia Venus)
CCCCNC(=S)NC(=O)c1ccc([N+](=O)[O-])cc1	MARV entry inh inconclusive (no result: VACV mCherry inh)
O=C1c2cccc(O)c2C(=O)c2c(O)cc(CO)cc21	none (no result: LASV entry inh, HCMV inh, MARV entry inh)
CCn1c(SCc2nc3ccccc3[nH]2)nnc1-c1ccc(OC)cc1	HCMV inh -73.0, FMDV inh inconclusive (no result: VACV mCherry inh, Vaccinia Venus)
COc1cccc(-c2ccc3ncnc(NCc4cccnc4)c3c2)c1	HCMV inh -77, FMDV inh inconclusive (no result: LASV entry inh, VACV mCherry inh, Vaccinia Venus, MARV entry inh)
Cc1cc(-n2c(C)cc(C(=O)CSc3ncnc4ccccc34)c2C)no1	LASV entry inh inconclusive, HCMV inh -78, MARV entry inh 9.2µM, FMDV inh 13µM (no result: VACV mCherry inh, Vaccinia Venus)
COc1ccccc1C(=O)Nc1nnc(-c2ccc3c(c2)CCCC3)o1	HCMV inh -76 (no result: LASV entry inh, MARV entry inh)
CCN(CC)Cc1c(O)ccc2c([N+](=O)[O-])c(C)n(-c3ccc(OC)cc3)c12	HCMV inh -95.9, MARV entry inh inconclusive (no result: VACV mCherry inh)
